Screens as filed in PubChem.
This is a sample that favours compounds with a hit; in the whole collection about 1.5% have one here.
IDE cell inh: inhibitors of human insulin-degrading enzyme in cells; AID 434962; 320,000 tested, 0.41% active; P14735; inhibition, % at 5.59 µM; HEK cells, FAbetaB cleavage, fluorescence polarization;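 active = percent inhibition above the average of all tested compounds plus 3 SD, set per screening campaign, cut at about 16% in these data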;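 also: IDE supplied by intact live HEK cells; FP after avidin binding of uncleaved biotin substrate so inhibition keeps polarization high; 0% = DMSO wells and 100% = 60 µM reference IDE inhibitor Ii1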
CRFR2-BP ag: agonists of human CRF-binding protein/CRF-R2 receptor complex; activation, % at 13.2 µM; HEK293 CRF-R2/CRF-BP, calcium dye fluorescence (FLIPR); percent of saturating CRF peptide response; 350,000 tested, 0.46% active; AID 588473;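 active = activation of at least 50%, plus an integration ratio under a set limit after plate pattern correction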;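 also: plate controls were neutral control wells without compound for no effect and CRF at EC100 for full effect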
RTF Ca sens inh: cardiac RTF calcium desensitization. 340,000 tested, 0.12% active. P19429+P45379. IANBD-labeled cardiac RTF, Ca2+ fluorescence. inhibition, % at 7.15 µM;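 active = inhibition above the mean inhibition of all tested compounds plus 3 SD, cut at about 17% in these data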;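 also: assay run at fixed EC70 calcium of 1.6 mM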
IDE cell activ: boosts human insulin-degrading enzyme activity in HEK cells; P14735; 340,000 tested, 0.073% active; activation, % at 5.96 µM; AID 493087; FAbeta-B cleavage, fluorescence polarization; 0% vehicle, 100% cell-free pure enzyme wells;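 active = activation above the mean of all tested compounds plus 3 SD, set per screening campaign, cut at about 17% in these data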
RTF Ca sens act: cardiac RTF calcium sensitization. activation, % at 7.2 µM. P19429+P45379. 340,000 tested, 0.24% active. IANBD-labeled TnC RTF fluorescence at EC20 calcium; 0% EC20 calcium, 100% full calcium. AID 493008;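 active = activation above the mean over all tested compounds plus 3 SD, cut at about 30% in these data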;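 also: rise in fluorescence read as greater calcium sensitivity of cardiac thin filaments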
CRFR2-BP antag: antagonists of CRF-binding protein/CRF-R2 receptor complex. HEK293 CRF-R2/CRF-BP, CRF-induced calcium fluorescence. inhibition, % at 11.8 µM. 350,000 tested, 0.59% active. AID 588475;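 active = inhibition of the ligand-induced calcium signal above about 50% at the single tested concentration, limit read from the data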
Active calls of the source: *; i = inactive; · = no result shown.

SMILES	IDE cell inh	CRFR2-BP ag	RTF Ca sens inh	IDE cell activ	RTF Ca sens act	CRFR2-BP antag
CCCC(=O)NC(=S)Nc1ccc(C(C)=O)cc1	5	0	-21	-2	10	5
CC(=O)Nc1ccc(NS(=O)(=O)c2ccccc2)cc1	-2	0	-4	3	3	-2
O=C(COc1ccc(S(=O)(=O)N2CCCC2)cc1)N1CCCC1	4	-1	-16	-2	-1	12
O=C(Cn1c(=O)[nH]c2sc3c(c2c1=O)CCCC3)NCC1CCCO1 (centres undefined)	-3	0	9	4	6	-11
CSCCC(NC(=O)c1ccco1)C(=O)OCc1cc([N+](=O)[O-])cc2c1OCOC2 (centres undefined)	2	56*	-7	2	-8	-44
CC1(C)c2ccccc2N2CC(=O)N(CC(N)=O)C21C (centres undefined)	5	23	-45	-4	40*	-29
Clc1ccc(-c2nnc3sc(-c4ccc(Br)o4)nn23)c(Cl)c1	2	-1	-1	3	1	15
COc1ccc(C(C(=O)NC2CCCCC2)N(C(=O)c2sc(C)nc2C)c2ccc(OC)cc2)cc1 (centres undefined)	-1	-2	-4	4	4	64*
CCCCCN(C(=O)CCC(=O)OCC(=O)c1c(C)cc(C)cc1C)c1c(N)n(CCCC)c(=O)[nH]c1=O	-8	-1	-2	6	-12	52*
CCN(c1ccc(N=Cc2c(O)n(Cc3ccc(OC)cc3)c(=O)c3ccccc23)cc1)C(C)C	·	127*	-28	0	418*	-99
CCNC(=S)Nc1ccc(Cc2nc3ccccc3[nH]2)cc1	9	1	-1	4	-5	-5
CCCCCN1C=CC=C/C1=C\C=C(C#N)C#N	16	19	·	·	·	-22
COc1ccccc1N(C(=O)c1ccco1)C(C(=O)NC1CCCC1)c1ccc(N2CCOCC2)cc1 (centres undefined)	5	0	-3	5	-2	-26
O=C(CC1Sc2ccccc2NC1=O)Nc1cccnc1 (centres undefined)	0	2	-2	3	0	11
OC(CN1CCNCC1)Cn1ccc2ccccc21 (centres undefined)	18*	·	·	·	·	·
CS(=O)(=O)Nc1nc2n(n1)C(c1ccccc1)CC(c1ccccc1)N2 (centres undefined)	4	-2	-3	4	-1	106*
O=C(N/N=C/c1cc(Cl)cc([N+](=O)[O-])c1O)NC12CC3CC(CC(C3)C1)C2	-2	-3	-16	7	-6	53*
CC(Sc1nnnn1-c1cccc(F)c1)C(=O)NC1CCCC1 (centres undefined)	-2	1	-5	5	4	-4
CN(c1ccccc1)S(=O)(=O)c1cccc(NC(=O)COc2cccc([N+](=O)[O-])c2)c1	4	-3	-11	18*	3	52*
O=C(O)c1cccc2c1C(=O)c1ccc(N3CCCC3)cc1S2(=O)=O	3	17	-42	-7	36*	-4
CCCCCCCCCOC(=O)C[n+]1csc(CCO)c1C	4	0	-3	6	-3	111*
O=C(O)CN1C(=O)C=CC1=O	·	-1	·	·	·	-12
Cc1ccccc1NC(=O)c1sc2nc(N3CCOCC3)c3c(c2c1N)CCCC3	5	0	4	-22	1	8
c1cnc2ccc3ncccc3c2c1	-3	5	-8	-3	6	11
COc1cccc(OCC(O)CN2CCc3ccccc3C2)c1 (centres undefined)	1	3	-6	5	-2	-10
SMILES	IDE cell inh	CRFR2-BP ag	RTF Ca sens inh	IDE cell activ	RTF Ca sens act	CRFR2-BP antag
O=C(Nc1nnc(-c2ccc(Cl)cc2)o1)Nc1ccccc1Cl	6	1	8	3	-6	4
CCC[C@@H]1Cc2ccccc2N1C(C)=O	-8	0	-24	0	0	-3
Cc1ccc(C(=O)NC(=S)NNC(=O)c2ccccc2)cc1	1	121*	-3	0	-5	34
COc1ccc2sc(C)[n+](C)c2c1	7	0	1	-3	1	22
COc1cccc(C(=O)/C=C/Nc2ccc(S(=O)(=O)Nc3onc(C)c3C)cc2)c1	0	0	6	6	-6	23
CC(=O)c1ccc(S(=O)(=O)Nc2ccc(C(=O)NCC(c3cccs3)N3CCOCC3)cc2)cc1 (centres undefined)	1	1	-28	0	1	5
COc1ccc(/C=C2\SC(c3ccc(C)cc3)=NC2=O)cc1OC	1	132*	-28	-30	20	-137
CCN(CC)c1ccc2cc(C(=O)NNC(=O)c3ccc(S(=O)(=O)N4CCCCC4)cc3)c(=O)oc2c1	0	266*	-7	5	3	-295
Cc1ccc(OCC(=O)Oc2ccc(C)c(C)c2)cc1	0	-3	1	6	-2	1
CCOc1ccccc1C=C1SC(=S)NC1=O	·	-1	-3	1	8	38
Cc1ccc(-c2csc(Nc3ccc(C(=O)O)cc3)[n+]2Cc2ccccc2)cc1	-5	-7	-7	5	-2	69*
COc1ccc(-c2cc(C(F)(F)F)c3c(n2)sc2c(O)cc(=O)[nH]c23)c(OC)c1	13	80*	-70	-13	38*	-126
CCCNC(=O)/C(=C/c1cn(S(=O)(=O)N(C)C)c2ccccc12)NC(=O)c1ccc(OC)cc1	4	78*	-14	2	-2	-167
COc1ccc(NC(=O)CSc2ccc3c4c(cccc24)C(=O)c2ccccc2-3)cc1	2	104*	-18	-9	27	-112
CCOc1ccc(CCNC(=O)CCCn2c(=O)c3cccn3c3cccnc32)cc1OCC	1	-4	0	6	-2	-2
COC1=CC(=O)C=C(OC)C1(O)CC(C)=O	·	7	-2	0	2	-6
CC(=O)c1ccc(NC(=S)NC(=O)Cc2ccc(Cl)cc2)cc1	2	75*	-3	4	-6	-59
COc1ccc(NC(=O)c2ccc(NC(=O)c3ccncc3)cc2)cc1	-1	6	2	-4	-4	-4
Cc1ccc(/C=C2\CCC3=C2OC(N)=C(C#N)C3c2ccc(C)cc2)cc1 (centres undefined)	56*	253*	-100	-44	84*	-297
CSc1ccccc1NC(=O)CO/N=C(\C)c1cc2ccccc2o1	1	-3	2	3	-5	34
COc1cccc(CSc2nnc(C(F)(F)F)n2Cc2ccc(F)cc2)c1	4	-2	6	3	2	64*
CCn1cc(CN2CCCC(CNC(=O)COc3ccccc3OC)C2)c(C)n1 (centres undefined)	1	0	-8	0	-5	4
Nc1ccc(S(N)(=O)=O)cc1	5	-1	7	-4	-3	4
